# HCV inhibitor: qHTS Assay for Inhibitors of Hepatitis C Virus (HCV); AID 651820, 2012; Potency, µM (doses to about 41.8 µM), hits mostly inhibitors; Huh7.5.1 HCVcc-Cre infection, luciferase reporter, 44 h; 3.4% of 340,000 active
#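 Compounds are dispensed onto cells plated 4 h earlier at 1,000 per well, with HCVcc-Cre virus (about 0.5 moi) added next. Following 44 h of culture, luminescent signal is measured for 15 sec after 15 min with substrate at room temperature.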
# Shiga inhibitor: A qHTS for Small Molecule Inhibitors of Shiga Toxin. Vero cells, Shiga toxin protein synthesis inhibition reporter. inhibition, % at 38.7 µM. 9.2% of 290,000 active; in the data active = inhibition mostly above about 28%, no sharp cut-off; inactive = mostly below about 43%
# AMA1-RON2 inh: qHTS for Inhibitors of AMA1-RON; Towards Development of Antimalarial Drug Lead: Primary Screen | Plasmodium falciparum AMA1 (3D7) - RON2 peptide interaction | AlphaScreen AMA1-biotinylated RON2 peptide binding | Potency, µM (doses to about 58.2 µM), hits mostly inhibitors | 0.2% of 360,000 active | AID 720542, 2013; note: nearly all actives have a fitted effect of over 45% in size
#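 AMA1 (3D7) with his tag at 25 nM final met compounds first, then biotinylated RON2 peptide at 25 nM; detection used donor plus acceptor beads, 10 µg/mL apiece, read by AlphaScreen after 30 min at room temperature.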
# CHX counter: Cycloheximide Counterscreen for Small Molecule Inhibitors of Shiga Toxin | 12% of 300,000 active | max response, % | cell reporter, cycloheximide protein synthesis inhibition counterscreen; in the data active = max response mostly above about 13%, no sharp cut-off; inactive = mostly below about 14%; note: read at 38.3 µM for the half of the compounds with a filed dose
# Pf growth 96h: Primary qHTS for delayed death inhibitors of the malarial parasite plastid, 96 hour incubation | P. falciparum luciferase reporter growth, 96 h | Potency, µM (titrated, usually from 28.7 µM), hits mostly inhibitors | 6.9% of 320,000 active | AID 504834, 2011
#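 Erythrocytes infected with luciferase-expressing P. falciparum were dispensed at 2% hematocrit and 0.05% parasitemia (final), then incubated with compounds 96 hours at 37 C in 5% CO2. Luminescence after detection reagent addition reported growth.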
# Pf growth 48h: Primary qHTS for delayed death inhibitors of the malarial parasite plastid, 48 hour incubation. P. falciparum luciferase growth in erythrocytes, 48 h. Potency, µM (titrated, usually from 28.7 µM), most hits filed as inhibitors. 5.9% of 310,000 active. AID 504832, 2011
#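 A one-generation exposure of luciferase-tagged malaria parasites in RPMI 1640/Albumax erythrocyte culture, 37 C and 5% CO2. Inhibition is inferred from decreased luminescence after adding detection reagent.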
# A number is an active result; i = inactive; ? = inconclusive; nt = no result shown; [ ] = remark or other dose. Sampled rows, rich in hits. Any-hit rate of the full collection: about 21%. Unless noted, calls come from the whole dose curve; as a rule, active = well fitted curve in the direction sought with a large enough effect; inconclusive = small, poorly fitted or top-dose-only effect, or another doubt; inactive = no such curve, though single readings can be large; an effect the other way counts as inactive or inconclusive.
SMILES,HCV inhibitor,Shiga inhibitor,AMA1-RON2 inh,CHX counter,Pf growth 96h,Pf growth 48h
Cc1cc(C)cc(OCC(=O)NNC(=O)CC(C)c2ccccc2)c1 (stereo not given),nt,nt,i,nt,nt,nt
COc1ccccc1-n1cnc2cc(C(=O)NCc3ccco3)ccc21,?,i,i,i,i,?
Cc1cc(C)cc(N(C(=O)c2sc(C)nc2C)C(C(=O)NCc2ccco2)c2ccccc2)c1 (stereo not given),i,i,i,i,11.7µM,?
CCN(CC)C(=O)COc1ccc2c(-c3ccccc3)cc(=O)oc2c1,i,i,i,i,i,?
Cc1cc(C)cc(NS(=O)(=O)c2cccs2)c1,i,i,i,i,i,i
O=C(NC(=S)N1CCN(C/C=C/c2ccccc2)CC1)c1ccc(Cl)nc1,i,i,i,i,?,?
O=C(O)CCCC/C=C(\c1ccccc1)c1cccnc1,nt,nt,nt,nt,1.7µM,i
COc1ccc2[nH]c(=O)c(-c3nnn(-c4ccc(Cl)nc4)n3)cc2c1,i,nt,i,nt,nt,nt
O=C(CC[C@H]1O[C@@H](n2ccc(=O)[nH]c2=O)[C@H](O)[C@@H]1O)NC1CCN(Cc2ccccc2)C1 (stereo not given in full),nt,nt,i,nt,nt,nt
CC(=O)CSc1ncnc2sc3c(c12)CCCC3,10µM,i,i,i,i,i
CC1CCCCN1S(=O)(=O)c1ccc(C(=O)Nc2ccccc2-c2nc3ccccc3[nH]2)cc1 (stereo not given),?,i,i,i,?,1.9µM
O=C(Nc1ccc(Cl)cc1)Nc1ccon1,i,28.8,i,15.3,i,i
CCOc1ccc(C(=O)N/N=C/c2ccccc2[N+](=O)[O-])cc1,i,102.1,i,73.0,i,i
C/C(Nc1ccc(Cl)c(Cl)c1)=C1/CCOC1=O,nt,nt,i,nt,nt,nt
Cc1ccc(C(=O)N2CCN(Cc3ccc4c(c3)OCO4)CC2)cc1S(=O)(=O)N1CCOCC1,?,i,i,i,10.4µM,?
COc1ccc(Br)c(Cn2c(C)c(C(=O)NCCC#N)sc2=O)c1,nt,nt,i,nt,nt,nt
O=C(Nc1nc2ccccc2[nH]1)c1ccccc1,?,i,i,17.0,nt,i
COc1ccc(/C=C/c2ccncc2)cc1,i,94.3,i,40.0,i,i
CCCN1CCN(C(=O)c2ccc(S(=O)(=O)N(C)c3ccccc3OC)cc2)CC1,nt,nt,i,nt,nt,nt
COc1ccc(Cl)cc1N1C(=O)/C(=C\c2sccc2C)N=C1SCC(=O)NC1CC1,?,i,i,i,9.3µM,nt
COc1ccc(-c2oc3ccccc3c2C#Cc2cncn2C)cc1,2.8µM,nt,i,nt,0.66µM,0.59µM
O=[n+]1ccn([O-])c2ccccc21,nt,nt,nt,nt,i,i
COc1ccc(-c2c(C#N)c(SCC(=O)c3cc4ccccc4oc3=O)nc(C)c2C(=O)Nc2ccccc2)cc1,?,i,i,i,11.7µM,?
COc1cc(C2c3c(n[nH]c3C)C(=O)N2c2ccc(Br)cc2)ccc1O (stereo not given),?,i,i,15.3,i[5.75 µM],i
Cc1ccc(C(=O)CSc2n[nH]c(C)n2)cc1,i,86,i,30,i,i
SMILES,HCV inhibitor,Shiga inhibitor,AMA1-RON2 inh,CHX counter,Pf growth 96h,Pf growth 48h
O=C(CSc1ncn[nH]1)c1cccc([N+](=O)[O-])c1,i,i,i,i,?,i
CCOC(=O)COc1cc(=O)n(CC)c2ccccc12,?,i,i,i,8.3µM,i
CCOC(=O)C1=CN(Cc2ccco2)S(=O)(=O)NC1c1cccc(OC)c1 (stereo not given),i,nt,i,nt,nt,nt
Cc1cc(C)c(S(=O)(=O)NCc2cccnc2)c(C)c1,i,i,i,i,i,i
COc1cc(NC(=O)Cc2nn(C)c(=O)c3ccccc23)cc(OC)c1OC,?,i,i,20,10µM,13µM
Cn1nc(NC(=O)C(F)(F)F)c2nccnc21,nt,nt,i,nt,nt,nt
COc1ccc2nc(SCC(=O)NCc3ccc(F)cc3)[nH]c2c1,i,i,i,i,i,i
O=C(NCCCNC(=O)c1ccc(Cl)cc1Cl)c1ccccn1,i,i,i,i,i,i
Cc1ccc(CNc2nc3ccccc3n3nnnc23)cc1,i,i,i,i,i,i
CCNc1nc(NC(C)C)nc(ON=C(C)C)n1,i,i,nt,i,?,8.28µM
COc1ccccc1NS(=O)(=O)c1cc(NC(=O)C2CCCO2)ccc1C (stereo not given),i,nt,i,nt,nt,nt
Cc1cc(NC(=O)COn2nnc3ccc(S(C)(=O)=O)cc32)ccc1Br,10µM,i,i,i,i,i
CC1=C(C(=O)N(C)C)CC(CC(=O)NCCc2ccccn2)C(=O)N1Cc1ccc(C(C)(C)C)cc1 (stereo not given),nt,nt,i,nt,nt,nt
O=C(Nc1cccc(F)c1)N(Cc1ccc(Cl)cc1)CC(O)C(F)(F)F (stereo not given),11µM,i,i,i,2.6µM,8.3µM
O=C(Nc1ccc(-n2nncc2-c2ccco2)cc1)c1cc2ccccc2oc1=O,i,i,?,i,11.7µM,i
CCn1c(SCC(=O)Nc2ccc(F)cc2)nnc1C1CC1,i,i,i,19,?,i
CCCCOc1ccc(CSc2ncn[nH]2)cc1,i,i,i,26,i,i
Nc1nonc1-n1nnc(C(=O)N/N=C/c2ccc(O)cc2)c1COc1ccc(F)cc1,i,i,i,i,i,i
CCOC(=O)Cn1cnc2c(cnn2-c2ccc(OC)cc2)c1=O,i,60,i,29,?,i
C=CCn1c(-c2ccc(N)cc2)nc2ccccc21,i,49.9,i,i,i,nt
COc1ccccc1CNC(=O)[C@@H](NC(=O)C1CCN(C(=O)[C@@H]2CCCN2C(=O)OC(C)(C)C)CC1)C(C)C,i,i,i,i,?,?
COc1ccc(OCC(=O)Nc2ccc3c(c2)nc(CCN2CCCCC2)n3C)cc1,i,i,i,i,i,?
CC1(C)C2CC[C@]3(C)C(CC=C4[C@@H]5C[C@@](C)(CO)[C@@H](O)C[C@]56C[C@@H](OC6=O)[C@]43C)[C@@]2(C)CC[C@@H]1O (stereo not given in full),1.3µM,nt,i,nt,nt,nt
Cc1ccc(F)cc1NC(=O)CCC(=O)c1cccs1,i,i,i,i,i,nt
CC1CC(C)CN(C(=O)CSc2nnc(-c3ccc(Cl)cc3)o2)C1 (stereo not given),i,i,i,i,i,nt
C[C@]12CCC(=O)C[C@@H]1CC[C@@H]1[C@@H]2CC[C@]2(C)[C@@H](C(=O)COC(=O)CCC(=O)O)CC[C@@H]12,i,i,i,i,i,i

# Screening results as filed in PubChem.
